Screening results as filed in PubChem.
The list is not random: actives were taken first. Their share in the collection is about 11%.
L3MBTL1 inh: blocks human L3MBTL1 | Q9Y468 | AlphaScreen L3MBTL1–H3K9me1 peptide binding | Potency, µM (top dose mostly 57.1 µM), most hits filed as inhibitors | 230,000 compounds, 0.66% hits | AID 485360; note: nearly all actives have a fitted effect of over 60% in size
Target sequence (Q9Y468 whole entry, looked up): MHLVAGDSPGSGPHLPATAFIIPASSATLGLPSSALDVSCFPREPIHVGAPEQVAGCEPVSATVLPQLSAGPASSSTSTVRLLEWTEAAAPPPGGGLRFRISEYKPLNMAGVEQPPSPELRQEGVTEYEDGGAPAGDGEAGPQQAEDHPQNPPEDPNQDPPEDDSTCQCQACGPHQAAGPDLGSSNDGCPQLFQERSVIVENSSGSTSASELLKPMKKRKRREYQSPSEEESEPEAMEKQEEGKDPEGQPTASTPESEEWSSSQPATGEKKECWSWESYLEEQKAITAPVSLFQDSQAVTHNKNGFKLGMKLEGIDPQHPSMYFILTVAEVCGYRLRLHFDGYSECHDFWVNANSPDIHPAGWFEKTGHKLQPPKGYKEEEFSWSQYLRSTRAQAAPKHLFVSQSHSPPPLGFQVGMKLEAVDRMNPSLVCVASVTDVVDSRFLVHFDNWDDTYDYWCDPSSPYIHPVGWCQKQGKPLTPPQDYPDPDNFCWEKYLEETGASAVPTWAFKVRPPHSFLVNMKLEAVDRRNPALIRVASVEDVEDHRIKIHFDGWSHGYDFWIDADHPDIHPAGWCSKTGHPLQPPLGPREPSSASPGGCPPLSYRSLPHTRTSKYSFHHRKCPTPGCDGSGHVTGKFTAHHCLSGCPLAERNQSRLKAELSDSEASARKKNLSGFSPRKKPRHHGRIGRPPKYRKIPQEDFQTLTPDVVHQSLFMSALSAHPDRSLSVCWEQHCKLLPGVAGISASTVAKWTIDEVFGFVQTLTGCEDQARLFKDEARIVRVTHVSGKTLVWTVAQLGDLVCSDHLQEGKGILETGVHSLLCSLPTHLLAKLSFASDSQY
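First, the protein-peptide complex forms for 30 min at room temperature (L3MBTL1 50 nM, biotinylated H3K9me1 peptide 75 nM). Next, compounds are pin-transferred and incubated 30 min. Finally, AlphaScreen beads are added and read after 30 min.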
BAZ2B inh: inhibitors of human BAZ2B bromodomain. AlphaScreen BAZ2B-H3K14Ac peptide displacement. Potency, µM (highest dose often 114 µM), usual class: inhibitors. 360,000 compounds, 4.4% hits. AID 504333; note: nearly all actives have a fitted effect of over 60% in size
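Complex of BAZ2B and biotin-H3K14Ac (50 nM apiece) forms over 30 min at RT, then faces library compounds up to 110 uM for another 30 min; AlphaScreen beads added, 20 min dark incubation, luminescence read.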
JMJD2A Tudor: inhibitors of human JMJD2A Tudor domain; O75164; AlphaScreen JMJD2A-Tudor / H3K4me3 peptide binding; Potency, µM (top dose mostly 114 µM), most hits filed as inhibitors; 390,000 compounds, 4.4% hits; note: nearly all actives have a fitted effect of over 50% in size
G9a inh: G9a (human) methyltransferase inhibition; Q96KQ7; G9a H3K9 monomethylation, AlphaScreen, 2 h; Potency, µM (doses to about 102 µM), most hits filed as inhibitors; 350,000 compounds, 8.8% hits; note: nearly all actives have a fitted effect of over 75% in size
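G9a (20 nM) preincubated 15 min RT with compounds, then 500 nM biotinylated H3K9 peptide and 20 uM SAM added; 2 h RT reaction. Monomethyl-H3K9 product detected by AlphaScreen with anti-H3K9me1 antibody, streptavidin donor and anti-rabbit IgG acceptor beads.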
HP1b binding inh: inhibitors of HP1-beta chromodomain binding to methylated histone tails; P83916; AlphaScreen HP1-beta / biotin-H3K9me3 peptide binding; Potency, µM (top dose mostly 114 µM), most hits filed as inhibitors; 390,000 compounds, 0.56% hits; AID 540317; note: nearly all actives have a fitted effect of over 70% in size
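Compound inhibition of the preformed complex between 50 nM HP1-beta and 50 nM biotinylated H3K9me3 peptide was read by AlphaScreen. Buffer was PBS pH 7.4 with 0.01% Tween-20. Incubations ran 30 min at room temperature, with 10 ug/mL donor/acceptor beads.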
Numbers stand for hits; n = inactive; u = inconclusive; x = no result shown; [ ] = remark or other dose. Calls come from the whole dose curve; as a rule, active = well fitted inhibition curve with a large enough effect; inconclusive = small, poorly fitted or top-dose-only effect; inactive = no such curve, though single readings can be large or run the other way.

SMILES | L3MBTL1 inh | BAZ2B inh | JMJD2A Tudor | G9a inh | HP1b binding inh
O=C(Cc1ccccc1Cl)Nc1ccc(S(=O)(=O)Nc2nccs2)cc1 | x | n | n | n | n
CC1CCc2[nH]c3ccc(C(=O)N(C)CC(=O)Nc4ccccc4Br)cc3c2C1 (stereo unspecified) | u | u | u | 45µM | n
Cc1cccc(Oc2ccccc2NC(=O)CSCC(=O)Nc2cc(C)on2)c1 | n | n | n | 10µM | n
Cc1cc(-c2ccc(S(=O)(=O)Nc3ccccc3F)s2)on1 | x | n | n | n | n
Cc1onc(-c2ccccc2)c1-c1csc(N/N=C/c2ccccc2)n1 | n | n | u | x | n
CC1=C(c2ccc(F)cc2)S(=O)(=O)N=C1N1CCC(C(=O)NCCc2cccc(C)c2)CC1 | x | n | n | n | n
COc1ccccc1-c1ccnc2c(-c3ccc(Br)cc3)c(C)nn12 | x | n | n | n | n
Cc1ccccc1NC(=O)CN(c1ccc(Cl)cc1Cl)S(=O)(=O)c1ccccc1 | x | n | n | n | n
Cc1cc([N+](=O)[O-])cc2c1NC(c1ccccn1)C1CC=CC21 (stereo unspecified) | n | n | 50µM | n | n
Cc1c(O)c(CN2CCCC2)cc2c3c(c(=O)oc12)CCC3 | n | u | n | n | n
Cc1sc(-n2c(C)cc(/C=N/n3cnnc3)c2C)c(C#N)c1C | n | u | u | 8.9µM | n
Cc1ccc(C)c(Cn2c3ccccc3c3cnn(CC(=O)NCC(C)c4ccccc4)c(=O)c32)c1 (stereo unspecified) | x | n | n | n | n
Cc1ccc2sc(N(CCCN(C)C)C(=O)c3nc4ccccc4s3)nc2c1C | n | n | n | 44.7µM | u
C[C@@H]1c2cccc(O)c2C(O)=C2C(=O)[C@@]3(O)C(O)=C(C(N)=O)C(=O)[C@@H](N(C)C)[C@@H]3[C@@H](O)[C@@H]21 | x | x | x | n[12.7 µM] | x
O=C(O)CCN1C(=O)/C(=C2\C(=O)N(Cc3ccccc3Cl)c3ccccc32)SC1=S | x | 7.9µM | x | u | x
Cc1ccc(C)n1CCN1CCN(C(=O)CC#N)CC1 | n | n | n | u | n
COc1ccc2c(c1)C(C)CC(C)(C)N2C(=O)CSc1nc2ccccc2s1 (stereo unspecified) | n | n | n | n | n
CCN(CC(=O)Nc1cc(Cl)ccc1C)C(=O)CCS(=O)(=O)c1ccc(C)cc1 | n | n | n | 50µM | n
O=S(=O)(c1ccc(OC(F)(F)F)cc1)N1CCC(c2nc3ccccc3s2)CC1 | x | n | n | n | n
CN(C)CCCNc1ncnc2sc(-c3ccccc3)cc12 | x | 56µM | 5.6µM | u | u
C=CCn1c(SCCN)nnc1-c1cccc(S(=O)(=O)N2CCOCC2)c1 | x | x | 14µM | x | n
CCN(CC)CCN1C(=O)C(O)=C(C(=O)c2cccs2)C1c1ccccn1 (stereo unspecified) | x | 50µM | u | 32µM | n
FC(F)(F)c1cccc(-n2cc(-c3ccccc3)c3c(N4CCCCC4)ncnc32)c1 | x | n | n | n | n
CC(C)C[C@@H](CN)NC(=O)c1nc[nH]c1C(=O)N[C@@H](C)C(=O)CNC[C@H](CC(C)C)NC(=O)c1nc[nH]c1C(=O)N[C@@H](CC(=O)O)C(=O)O | x | x | 79.4µM | x | n
CCOc1ccccc1NC(=O)CCS(=O)(=O)c1ccc2c(c1)CC(C)N2C(C)=O (stereo unspecified) | x | n | n | 25µM | n
SMILES | L3MBTL1 inh | BAZ2B inh | JMJD2A Tudor | G9a inh | HP1b binding inh
Cc1ccc(C(=O)NNc2c3ccccc3nc3ccccc23)cc1 | n | u | n | 18µM | n
Cn1c(C(=O)NCCCN2CCCC2=O)cc2c(=O)n(C)c3ccccc3c21 | x | n | n | n | n
CCCc1ccc2oc(C(=O)N3CCC(C(N)=O)(N4CCCCC4)CC3)c(C)c2c1 | x | n | u | n | n
O=[N+]([O-])c1ccc(Cl)c(S(=O)(=O)Nc2cccc(-c3ccc(N4CCCC4)nn3)c2)c1 | n | u | n | 40µM | n
CCOc1ccc(S(=O)(=O)Nc2nc3ccccc3nc2Nc2ccc(N3CCOCC3)cc2)cc1 | n | 28µM | 50µM | 10µM | u
O=c1ccc(NS(=O)(=O)c2ccccc2Cl)cn1Cc1ccc(Cl)c(Cl)c1 | n | 56.2µM | n | 28.2µM | n
Cc1cc(C)cc(-n2ccnc2SCC(=O)Nc2ccc(C)cc2C)c1 | x | 31.6µM | 39.8µM | 11.2µM | n
COc1cc(OC)cc(C(=O)N[C@H](C(=O)NC2CCCc3ccccc32)C(C)C)c1 (stereo partly specified) | n | x | n | x | n
